# Tested on: MAP4K5
# Conditions: concentration: 1 μM, replicates: in singlicate; n = 1
# 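Also: KINOMEscan kinase panel screen.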
row,Compound,%Inh
1,COc1ccc(Nc2nccc(NCCNC(=O)c3cc4ccccc4s3)n2)cc1 [GSK1379896],8%
2,Clc1ccc(-c2nn3ncccc3c2-c2ccnc(Nc3ccc4c(c3)OCCO4)n2)cc1 [GW829116],0%
3,O=C(Nc1cccc(-c2nn3ncccc3c2-c2ccnc(Nc3ccccc3)n2)c1)c1c(F)cccc1F [GSK198271],84%
4,Nc1ncc(-c2ccc3nccc(-c4ccncc4)c3c2)cc1S(=O)(=O)N1CCOCC1 [GSK1627798],3%
5,Cl.c1ccc(-c2ccc3c(Nc4ccc5[nH]ccc5c4)ccnc3c2)nc1 [GW440138],0%
6,COc1cccc(C2=C(Nc3ccc(Cl)c(C(=O)O)c3)C(=O)NC2=O)c1 [SB-390769],100%
7,O=C(Nc1n[nH]c2cc(-c3ccoc3)ccc12)C1CC1 [SB-738481],0%
8,CCS(=O)(=O)c1ccc(OC)c(Nc2nccc(-c3c(-c4cccc(NC(=O)c5c(F)cccc5F)c4)nn4ncccc34)n2)c1 [GSK326180],0%
9,CN(c1ccc(NC(=O)Nc2cc(C(F)(F)F)ccc2F)cc1)c1ccnc(Nc2ccc(S(N)(=O)=O)cc2)n1 [GW809893],99.2%
10,Oc1cc(Nc2ccnc3cc(I)ccc23)ccc1F [GW552771],100%
11,CC(=O)N1CCN(c2ccc(Nc3nccc(-c4sc(C(C)C)nc4-c4cccc(NS(=O)(=O)c5cccc(Cl)c5)c4)n3)cn2)CC1 [GSK1660437],54%
12,Cn1cc(-c2ccc3c(c2)CCN3C(=O)Cc2cccc(Cl)c2)c2c(N)ncnc21 [GSK2606590],79%
13,COc1ccc(-c2coc3ccc(-c4nnc(SCc5ccc(OC)c(C(F)(F)F)c5)o4)cc23)cc1,0%
14,CC(C)c1nc(-c2cccc(NS(=O)(=O)c3c(F)cccc3F)c2F)c(-c2ccnc(Nc3ccc(N4CCOCC4)nc3)n2)s1 [GSK2008607],88%
15,Cn1cc(-c2ccc3c(c2)CCN3C(=O)Cc2cccc(F)c2)c2c(N)ncnc21 [GSK2603358],57%
16,COc1cc2c(cc1OCCN1CCNCC1)ncc1c3ccc(C#N)cc3[nH]c21,5%
17,Cc1ccc(S(=O)(=O)Nc2ccc(Nc3nccc(Nc4cccc5[nH]ncc45)n3)cc2)cc1 [GSK581271],0%
18,Cc1ccc(C)c(NC(=O)NC2CCN(c3ccnc(Nc4ccc(F)cc4)n3)C2)c1 (stereo not shown) [GSK1379720],0%
19,CN1CCN(Cc2cccc(-c3ccc4c(Nc5ccc(Oc6ccccc6)cc5)ccnc4c3)c2)CC1 [GW578342],0%

row,Compound,%Inh
1,COc1cc(Nc2nccc(-c3c(-c4cccc(NC(=O)c5c(F)cccc5F)c4)nn4ccccc34)n2)cc(OC)c1OC [GSK323521],70%
2,Cc1cccc(Nc2nc(N[C@H]3CCNC3)ncc2C(N)=O)c1.Cl [GSK2197149],33%
3,Nc1n[nH]c2cnc(-c3ccccc3)cc12 [SB-642124],0%
4,Cc1occc1-c1ncc(OC[C@@H](N)Cc2c[nH]c3ccccc23)cc1-c1ccc2[nH]nc(C)c2c1.O=C(O)C(F)(F)F [GSK682037],99.6%
5,CSc1cccc2c(-c3ccncn3)c(-c3ccc(F)cc3)nn12 [GW514786],0%
6,C[C@@H]1CC[C@@H](C(=O)Nc2ccccc2)CN1c1cc(-c2ccc3c(N)n[nH]c3c2)nc(N)n1 [GSK2286062],0%
7,CN(C)Cc1ccc(-c2ccc3c(Nc4ccc(Oc5ccccn5)cc4)ccnc3c2)o1 [GW567148],61%
8,COc1cc(Nc2ncc3c(C)nc(-c4cc5ccccc5[nH]4)n3n2)cc(OC)c1OC [GW869516],11%
9,Cn1cc(-c2[nH]c3cc(NC(=O)[C@H](N)C4CCCCC4)cc4c3c2C=NNC4=O)cn1,52%
10,FC(F)(F)c1ccc(/C=C/c2cncnc2Nc2ccc3[nH]c(Cc4ccccc4)nc3c2)cc1 [GW709199],0%
11,CCCCc1nn2ncccc2c1-c1ccnc(Nc2ccc(N3CCN(C)CC3)cc2)n1 [GW684941],21%
12,COCCOCCOc1cc2ncc3c4ccc(C#N)cc4[nH]c3c2cc1OC,19%
13,COc1cccc(-c2ccc3c(NC(=O)C4CC4)n[nH]c3n2)c1 [SB-710903],3%
14,COc1cc(Nc2nccc(N3CCC(NC(=O)c4cc5ccccc5s4)C3)n2)cc(OC)c1OC (stereo not shown) [GSK1379760],28%
15,COC(=O)Nc1nc2cc(Oc3ccc(NC(=O)Nc4cc(C(F)(F)F)ccc4F)cn3)ccc2[nH]1.Cl.Cl [GW681170],0%
16,COc1cc(Nc2nccc(N3CCC(NC(=O)Nc4cccc(C(C)=O)c4)C3)n2)cc(OC)c1OC (stereo not shown) [GSK1379753],0%
17,c1ccc(-c2cnc3nccnn23)cc1 [AH20685],0%
18,CN1CCN(CCCNc2nccc(-c3c(-c4ccc(F)cc4)nn4cc(C(F)(F)F)ccc34)n2)CC1 [GW621581],0%

# Reference: paper PMC5540273 (PLoS ONE, 2017)
